Over roughly 140,000 sequences, “enrichment ratio after two sorts for PhoP signalling” has its median near 0; the highest 2% begin near 11. The full list was thinned out, with the highest values kept by preference.
B1: PhoQ; a variant is named by its letters at X, in order, P23837 (parent)
chain: MKKLLRLFFPLSLRVRFLLATAAVVLVLSLAYGMVALIGYSVSFDKTTFRLLRGESNLFYTLAKWENNKLHVELPENIDKQSPTMTLIYDENGQLLWAQRDVPWLMKMIQPDWLKSNGFHEIEADVNDTSLLLSGDHSIQQQLQEVREDDDDAEMTHSVAVNVYPATSRMPKLTIVVVDTIPVELKSSYMVWSWFIYVLSANLLLVIPLLWVAAWWSLRPIEALAKEVRELEEHNRELLNPATTRELTSLVRNLNRLLKSERERYDKYRTTLTDLTHSLKTPLXXLQXXLRSLRSEKMSVSDAEPVMLEQISRISQQIGYYLHRASMRGGTLLSRELHPVAPLLDNLTSALNKVYQRKGVNISLDISPEISFVGEQNDFVEVMGNVLDNACKYCLEFVEISARQTDEHLYIVVEDDGPGIPLSKREVIFDRGQRVDTLRPGQGVGLAVAREITEQYEGKIVAGESMLGGARMEVIFGRQHSAPKDE

Variants of: B1
Assay: enrichment ratio after two sorts for PhoP signalling (ratio (wild type AVST 3.29)); higher = more functional
Conditions: with PhoP (E. coli)

Row | Variant | enrichment ratio
1 | THTR | ≤ 0.25
2 | AHLH | ≤ 0.25
3 | CQLH | 27.9
4 | WQLH | ≤ 0.25
5 | HQLH | ≤ 0.25
6 | TPLH | ≤ 0.25
7 | AQLH | 13.8
8 | KKLH | ≤ 0.25
9 | HKLH | ≤ 0.25
10 | RQLH | ≤ 0.25
11 | TKLH | 11.9
12 | MKLH | ≤ 0.25
13 | AKLH | 14.6
14 | PTHK | ≤ 0.25
15 | EMCT | ≤ 0.25
16 | CHLM | ≤ 0.25
17 | QVLK | ≤ 0.25
18 | NHYM | ≤ 0.25
19 | SMGQ | 11.7
20 | KMAQ | ≤ 0.25
21 | SMGG | 1.44
22 | MMCY | ≤ 0.25
23 | SLCY | 2.99
24 | SMHP | ≤ 0.25

Row | Variant | enrichment ratio
25 | SMCK | 9.85
26 | SMAQ | 15.5
27 | SMCY | 11.6
28 | SMCS | 10.4
29 | KYAQ | ≤ 0.25
30 | SMCI | 14.3
31 | GSEH | ≤ 0.25
32 | IYMF | ≤ 0.25
33 | IKKL | ≤ 0.25
34 | TQFP | ≤ 0.25
35 | KGRD | ≤ 0.25
36 | LVLT | ≤ 0.25
37 | VGSS | ≤ 0.25
38 | WDDM | ≤ 0.25
39 | GMHA | ≤ 0.25
40 | SMPL | ≤ 0.25
41 | SMSQ | 11.1
42 | SMPM | ≤ 0.25
43 | SMTM | 14.9
44 | SMCL | 16.6
45 | SMME | 14.6
46 | SMMY | 2.28
47 | SMWM | ≤ 0.25
48 | SMSA | 14.6

Row | Variant | enrichment ratio
49 | SMMD | ≤ 0.25
50 | SMSH | 9.89
51 | SMGL | 5.54
52 | LSHR | ≤ 0.25
53 | KFYP | ≤ 0.25
54 | KYSQ | ≤ 0.25
55 | KEDF | ≤ 0.25
56 | HKIL | ≤ 0.25
57 | EQYF | ≤ 0.25
58 | DLKR | ≤ 0.25
59 | IPGP | ≤ 0.25
60 | FPRY | ≤ 0.25
61 | GVMQ | 5.97
62 | SMCA | 15.3
63 | SMCW | 19.6
64 | SMPA | ≤ 0.25
65 | SMWI | ≤ 0.25
66 | SMTA | 11.8
67 | SNCW | 10.3
68 | SLCW | 0.501
69 | SMCE | 11.7
70 | SMPI | 1.09
71 | SMIE | ≤ 0.25
72 | SMGS | 1.09

Row | Variant | enrichment ratio
73 | SMPE | 0.359
74 | AKLD | ≤ 0.25
75 | VWSC | ≤ 0.25
76 | SVVD | ≤ 0.25
77 | RVNR | ≤ 0.25
78 | SMSI | 12.9
79 | SMSR | ≤ 0.25
80 | KMAE | ≤ 0.25
81 | SMAE | 25.2
82 | SMAV | 5.92
83 | SMSK | 2.79
84 | HLVA | ≤ 0.25
85 | AQPM | ≤ 0.25
86 | RVFT | ≤ 0.25
87 | NAGS | ≤ 0.25
88 | RQQG | ≤ 0.25
89 | LTCH | ≤ 0.25
90 | FDCH | ≤ 0.25
91 | FDMH | ≤ 0.25
92 | LTMH | 2.1
93 | TDCH | 11.9
94 | TDMH | 18.2
95 | EPTI | ≤ 0.25
96 | MAHQ | ≤ 0.25

Row | Variant | enrichment ratio
97 | EKMC | ≤ 0.25
98 | QGGH | ≤ 0.25
99 | SRGH | ≤ 0.25
100 | QITH | ≤ 0.25
101 | SNGH | 23.3
102 | QIGH | 14
103 | SNTH | 7.23
104 | YTGH | ≤ 0.25
105 | QEGH | 24.6
106 | QIYH | ≤ 0.25
107 | STGH | 17.1
108 | SNGP | ≤ 0.25
109 | QRGH | ≤ 0.25
110 | YAAS | ≤ 0.25
111 | QNYF | ≤ 0.25
112 | GMNL | ≤ 0.25
113 | SKVD | ≤ 0.25
114 | LATP | ≤ 0.25
115 | DRAC | ≤ 0.25
116 | VPLT | ≤ 0.25
117 | GGVS | ≤ 0.25
118 | FTAL | 0.293
119 | QVGP | ≤ 0.25
120 | QVGH | 15.9

Row | Variant | enrichment ratio
121 | QVTH | ≤ 0.25
122 | LEMG | 11.8
123 | LEMK | ≤ 0.25
124 | LEGM | ≤ 0.25
125 | LEWV | 11.9
126 | LEMV | 12.9
127 | LEMM | 11.3
128 | LEWI | 2.42
129 | LEMS | 8.78
130 | LRMM | ≤ 0.25
131 | LEGG | ≤ 0.25
132 | LEIV | ≤ 0.25
133 | LEEG | ≤ 0.25
134 | FPFR | ≤ 0.25
135 | FVFS | ≤ 0.25
136 | GEKH | ≤ 0.25
137 | QGKV | ≤ 0.25
138 | SSGP | ≤ 0.25
139 | EPLM | ≤ 0.25
140 | ALDK | ≤ 0.25
141 | EQNV | ≤ 0.25
142 | TQNV | 14.2
143 | IQAH | ≤ 0.25
144 | TQWT | 0.56

Row | Variant | enrichment ratio
145 | TQAH | 13.3
146 | NQAH | ≤ 0.25
147 | TQAT | 12.7
148 | IQNV | ≤ 0.25
149 | WQLC | ≤ 0.25
150 | TQLC | 13.1
151 | NQLC | ≤ 0.25
152 | TQQT | 6.08
153 | MGKS | ≤ 0.25
154 | INSM | 0.298
155 | IPGV | ≤ 0.25
156 | PQPN | ≤ 0.25
157 | FQNC | ≤ 0.25
158 | NNRL | ≤ 0.25
159 | EKQI | ≤ 0.25
160 | RWFN | ≤ 0.25
161 | NWQL | ≤ 0.25
162 | VDAW | ≤ 0.25
163 | RNYN | ≤ 0.25
164 | FRWR | ≤ 0.25
165 | WYYY | ≤ 0.25
166 | TQNI | ≤ 0.25
167 | TQAD | 11.6
168 | TQNW | ≤ 0.25

Row | Variant | enrichment ratio
169 | TQNT | 15.4
170 | TQNY | 6.18
171 | TQLS | 17.6
172 | TQLQ | 5.05
173 | TQNS | 12.8
174 | TQAA | 3.31
175 | TQRA | ≤ 0.25
176 | TQET | ≤ 0.25
177 | LAAD | ≤ 0.25
178 | PAWD | ≤ 0.25
179 | SEAL | 7.85
180 | GSHA | ≤ 0.25
181 | AKYV | ≤ 0.25
182 | FLDC | ≤ 0.25
183 | ANKM | ≤ 0.25
184 | TAGV | 5.24
185 | ICLI | 5.89
186 | FVAK | ≤ 0.25
187 | FELQ | 8.46
188 | IHIG | ≤ 0.25
189 | TQLK | 4.42
190 | EQMT | ≤ 0.25
191 | TQKH | ≤ 0.25
192 | TQMT | 14.6

Row | Variant | enrichment ratio
193 | TQRH | ≤ 0.25
194 | FQMT | ≤ 0.25
195 | TQLT | 18.8
196 | TQNH | 16.3
197 | TQLA | 4.57
198 | NNDT | ≤ 0.25
199 | FCNF | ≤ 0.25
200 | MPFQ | ≤ 0.25
201 | RPVE | ≤ 0.25
202 | VATR | ≤ 0.25
203 | FKHE | ≤ 0.25
204 | YRPV | ≤ 0.25
205 | VMPF | ≤ 0.25
206 | AQGT | 3.18
207 | AQAL | 18.4
208 | GVAL | 1.02
209 | TSAL | 13
210 | AKAL | 11.1
211 | KSAL | ≤ 0.25
212 | VRAL | ≤ 0.25
213 | ASAL | 11.7
214 | FSAL | 0.667
215 | AHAL | ≤ 0.25
216 | MVAL | 11.3

Row | Variant | enrichment ratio
217 | NVAL | ≤ 0.25
218 | GNDN | 0.537
219 | LWNG | ≤ 0.25
220 | QKPR | ≤ 0.25
221 | NSMN | ≤ 0.25
222 | RATG | ≤ 0.25
223 | FCAL | ≤ 0.25
224 | DMAL | ≤ 0.25
225 | KCAL | ≤ 0.25
226 | MKAL | 4.45
227 | TMAL | 14
228 | KMAL | ≤ 0.25
229 | AMAL | 11.3
230 | MFAL | ≤ 0.25
231 | NMAL | ≤ 0.25
232 | MCAL | 13.5
233 | VLAL | 0.925
234 | MMAL | 13.5
235 | HHKF | ≤ 0.25
236 | ICEL | ≤ 0.25
237 | LEWF | ≤ 0.25
238 | GLPR | ≤ 0.25
239 | NEHC | ≤ 0.25
240 | LWEC | ≤ 0.25

Row | Variant | enrichment ratio
241 | TEHC | 22.1
242 | HPEC | ≤ 0.25
243 | QESC | 5.96
244 | YTYC | ≤ 0.25
245 | TEYC | 12.6
246 | TESC | 13.3
247 | TEEC | 12.4
248 | NESC | ≤ 0.25
249 | YYHC | ≤ 0.25
250 | KSYC | ≤ 0.25
251 | YRVI | ≤ 0.25
252 | ETQT | ≤ 0.25
253 | GDCV | 1.12
254 | HWFI | ≤ 0.25
255 | VAGY | 1.53
256 | NQGE | ≤ 0.25
257 | YYNI | ≤ 0.25
258 | MCMI | 4.33
259 | IAKS | ≤ 0.25
260 | NMWR | ≤ 0.25
261 | KAQY | ≤ 0.25
262 | TETC | 24.3
263 | TENK | 5.62
264 | TEPC | ≤ 0.25

Row | Variant | enrichment ratio
265 | PWAR | ≤ 0.25
266 | SRGE | ≤ 0.25
267 | QDFA | ≤ 0.25
268 | SIWI | ≤ 0.25
269 | KYGE | ≤ 0.25
270 | QEMI | 65.2
271 | STMI | 14.9
272 | SIGE | 16.9
273 | SWMI | ≤ 0.25
274 | LWMI | ≤ 0.25
275 | SPMI | ≤ 0.25
276 | KYMI | ≤ 0.25
277 | SIMI | 17.4
278 | WVYV | ≤ 0.25
279 | RSYE | ≤ 0.25
280 | DIVY | ≤ 0.25
281 | VANA | ≤ 0.25
282 | RKTG | ≤ 0.25
283 | ECNY | ≤ 0.25
284 | LALQ | 1.26
285 | AKVS | 13.5
286 | TKVS | 7.5
287 | AIVS | 12.6
288 | WIVS | ≤ 0.25

Row | Variant | enrichment ratio
289 | AAVS | ≤ 0.25
290 | AHVS | ≤ 0.25
291 | YWKL | ≤ 0.25
292 | HFDQ | ≤ 0.25
293 | MNQV | ≤ 0.25
294 | TNWR | ≤ 0.25
295 | TNNV | 13.4
296 | TNCV | 10
297 | TNMH | 15.7
298 | TNHI | ≤ 0.25
299 | TNCH | ≤ 0.25
300 | MNNV | ≤ 0.25
301 | TNQV | 47.4
302 | TNMI | 11.7
303 | TNVA | ≤ 0.25
304 | TNMG | ≤ 0.25
305 | TTFC | ≤ 0.25
306 | IGNC | ≤ 0.25

From a collection of fitness landscapes (doi:10.1126/science.1257360)
